A selection: hits, their analogues and other compounds. The true share with any hit is near 2.2%.
KKLEB cytotox – counter-screen for CF NF-kB inhibitors: cytotoxicity; KKLEB CF airway cells viability, ATPlite luminescence, overnight; active compounds read low; cells stimulated with P. aeruginosa culture filtrate; activity change (cytotoxicity), % at 5 µM; 0.36% of 360,000 active; AID 602141;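 active = corrected activity change at or below -50% at 5 µM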
iPSC survival up – enhancers of human iPSC single-cell survival. hiPSC single-cell survival, ATPlite luminescence; 100% = ROCK inhibitor wells, 0% = DMSO. survival enhancement, % at 20 µM. 0.044% of 360,000 active; in the data active = survival enhancement above about 18%;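 note: cells exposed to compounds for 16 hours before the ATP read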
HIF-2a block – blocks HIF-2a reporter activity. 0.72% of 360,000 active. 786-0 RCC cells HIF-2a reporter, luciferase luminescence, overnight. inhibition, % at 18.8 µM;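 active = inhibition of the luminescence signal of 40% or more relative to plate controls, in a single-dose primary screen at 18.75 µM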
C8 TRAIL sens – sensitizes caspase-8 expressing cells to TRAIL. NB7+C8 cells + TRAIL, ATPlite viability luminescence. AID 624354. 1% of 360,000 active. inhibition (viability loss, TRAIL sensitization), % at 10 µM;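 active = compounds causing at least 50% loss of cell viability in the single-dose screen, relative to plate controls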
CF NFkB inh – cystic fibrosis NF-kB activation inhibition | KKLEB NF-kB-GFP reporter, PAF-induced, GFP fluorescence overnight | inhibition, % at 5 µM | 0.86% of 360,000 active | AID 588850;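 active = at least 50% inhibition at 5 µM, scaled per plate between neutral and stimulator controls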;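 note: PAF is a Pseudomonas aeruginosa culture filtrate used as stimulus; plate controls were PAF-stimulated DMSO wells for no effect and unstimulated DMSO wells for full effect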
PPC-1+TRAIL kill – compounds killing PPC-1 cancer cells with TRAIL present (potentiator screen, no TRAIL-free arm); PPC-1 cells + TRAIL, ATPLite viability luminescence; cell killing (% activity), % at 4 µM or 5 µM; 0.41% of 220,000 active; AID 1443;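 active = cell killing above 50% in the first pass at 4 µM, then a duplicate retest at 5 µM averaging 50% or more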;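 note: plate controls were cells with TRAIL plus DMSO for no effect and medium-only wells lacking cells for full effect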
CF NFkB conf – CF NF-kB inhibition confirmation, single concentration. 64% of 1,300 active. inhibition, % at 5 µM. KKLEB CF airway cells, PAF-induced NF-kB-GFP fluorescence, overnight. shares compounds with CF NFkB inh. AID 602472; in the data active = inhibition above about 40%;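 note: stimulus PAF is a Pseudomonas aeruginosa filtrate and not platelet activating factor; plate controls were DMSO wells with stimulus for no effect and unstimulated DMSO wells for full effect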
* = called active by the depositor; nt = not tested or not shown.

SMILES | KKLEB cytotox | iPSC survival up | HIF-2a block | C8 TRAIL sens | CF NFkB inh | PPC-1+TRAIL kill | CF NFkB conf
Cc1cc(=O)c(C(=O)Nc2ccc(N3CCOCC3)cc2N2CCOCC2)nn1-c1ccccc1Cl | 3 | -2 | 14 | -22 | -18 | nt | nt
COC(=O)N1C(=O)[C@@](c2ccccc2)(C2CCCC2)N1C(=O)OC | -16 | -3 | 35 | 1 | 67* | nt | 46*
COc1ccc(Cc2nnc(SCc3ccc([N+](=O)[O-])cc3)o2)cc1 | 0 | 0 | 20 | 8 | 65* | 15 | 86*
CCOc1c(Br)cc(/C=C2/SC(=O)N(CC(=O)N3CCCC3)C2=O)cc1OC | -3 | -2 | -13 | 8 | -4 | 9 | nt
CC(=O)c1c(C(C)=O)c(C)n(-c2cccc([N+](=O)[O-])c2)c1C | 0 | -1 | -2 | -10 | 9 | 18 | nt
COc1cc2nc(Nc3ccc(F)cc3)nc(N)c2cc1OC | -13 | 0 | -43 | 9 | -47 | nt | nt
CCCCOC(=O)/C=C\C(=O)NC(N)=O | -10 | -1 | 32 | 0 | 57* | 19 | -15
COC(=O)CCCn1cc(CN2CC(N3CCCCC3)CS2(=O)=O)nn1 (configuration not stated) | nt | 2 | 8 | 3 | nt | nt | nt
CC(C)Oc1ccc(C(=O)NC2(C(F)(F)F)NC(=O)N(CCCc3ccccc3)C2=O)cc1 (configuration not stated) | -5 | 0 | 23 | -8 | -10 | 14 | nt
CCOCCCNCc1ccc(OC)cc1 | 12 | 2 | 12 | -12 | -20 | -12 | nt
O=C(OCc1csc(-c2ccccc2)n1)c1ccc(O)cc1 | 4 | 0 | -48 | -2 | -7 | -9 | nt
Cc1ccccc1Cn1ccc(NC(=O)c2nn(C)cc2[N+](=O)[O-])n1 | -9 | -2 | 2 | 12 | 60* | 14 | -78
COc1nc(N)c(C#N)c(-c2ccc(N(C)CCC#N)cc2)c1C#N | 2 | 0 | 21 | 9 | 59* | 6 | 75*
O=Cc1cc2cc3c(cc2nc1Cl)OCCO3 | nt | nt | nt | nt | nt | 14 | nt
CN(C(=O)COC(=O)c1nc(Cl)c(Cl)c(Cl)c1Cl)C1CCS(=O)(=O)C1 (configuration not stated) | -46 | 42* | 40 | -4 | 79* | 34 | -16
O=C(CSc1ncn[nH]1)Nc1cc(S(=O)(=O)N2CCCC2)ccc1Cl | 20 | 0 | 1 | 2 | -5 | 33 | nt
O=C(CNC(=O)c1ccco1)NCC(=O)OCC(=O)c1ccc(Cl)c([N+](=O)[O-])c1 | -5 | 0 | -7 | 2 | 1 | nt | nt
COc1ccc(CCN=Cc2c(C)[nH]n(-c3ccc([N+](=O)[O-])cc3)c2=O)cc1OC | -7 | 5 | 16 | -7 | -20 | 16 | nt
COc1cccc(CNC(=O)c2ccc(NC(=O)CC3SC(N4CCCC4)=NC3=O)cc2)c1 (configuration not stated) | -26 | 0 | 2 | 6 | -5 | nt | nt
O=C(CCS(=O)(=O)c1ccccc1)N(CCCN1CCOCC1)c1nc2ccccc2s1 | -22 | 0 | -141 | 28 | 73* | nt | 55*
CC(C)(C)S(=O)N1Cc2cc(C(=O)NCC(F)(F)F)nc(-c3cccc(-c4cccc(F)c4)c3)c2[C@@H]1CCO (some centres not stated) | -10 | -1 | 15 | -12 | 78* | nt | 65*
CC(=O)N(Cc1cc(=O)[nH]c2ccccc12)c1cccc(C)c1 | 0 | 4 | 19 | -8 | 4 | 13 | nt
COc1ccccc1Cc1c(-c2ccco2)nc2c(C)cc(Br)cn12 | -46 | -2 | 93* | 13 | 66* | nt | -254
CCOc1ccc(Nc2nc(N)nc(CN3CCN(c4ccccc4F)CC3)n2)cc1 | 3 | 0 | 6 | 3 | -7 | -8 | nt
CC(OC(=O)CCC(=O)c1ccc(F)cc1)C(=O)NC1CCCCC1C (configuration not stated) | 11 | 0 | 14 | 4 | 12 | nt | nt
CC(=O)Nc1ccc(S(=O)(=O)N(CC(=O)Nc2cc(C)on2)Cc2ccc(F)cc2)cc1 | -4 | 0 | 20 | 2 | -1 | -13 | nt
CC(=O)c1cccc(NC(=O)COC(=O)c2ccc(S(C)(=O)=O)c([N+](=O)[O-])c2)c1 | -1 | -3 | 14 | 4 | 63* | 21 | 43*
CCOc1ccc2nc(SCC(=O)c3ccc(O)cc3O)sc2c1 | 0 | 0 | -63 | -11 | 58* | nt | 45*

Screening data deposited in PubChem BioAssay by Sanford-Burnham Center for Chemical Genomics.
